Laboratory results published in PubChem BioAssay (Tox21).
Results filed as inconclusive are left out. The source made the active and inactive calls. Unless noted, calls come from the whole dose curve; as a rule, active = well fitted curve in the direction sought with a large enough effect in the repeat runs; inconclusive = weak or mixed curves; inactive = no such curve, though single readings can be large; an effect the other way counts as inactive or inconclusive.

Tests used:
[1] = qHTS assay to identify small molecule antagonists of the estrogen related receptor (ERR) signaling pathway - cell viability counter screen (AID 1224818);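 note: series mostly up to about 46 µM; viability measured after 17.5 h of compound exposure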
Procedure, shortened: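 Quantitative high-throughput viability counter screen in ERR cells. Compounds (DMSO) incubated 17.5 h at 37 C; read-out was CellTiter-Fluor fluorescence.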

[2] = qHTS assay to identify small molecule antagonists of the estrogen related receptor signaling pathway with the pleiotropic PPARgamma coactivator (PGC) cell viability counter screen (AID 1224822; note: potency is the fitted concentration of half-maximal effect)
Procedure, shortened: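 Cytotoxicity in the PGC/ERR cell line is assessed with CellTiter-Fluor, read as fluorescence intensity 30 min after reagent addition, following 17.5 h compound treatment at 37 C.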

[3] = qHTS assay to identify small molecule antagonists of the estrogen related receptor (ERR) signaling pathway (AID 1224819; note: nearly all actives have a fitted effect of over 50% in size; note: potency is the fitted concentration of half-maximal effect)
Procedure, shortened: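 ERR reporter cell line (NTP) plated at 2,000 cells/well, settled 6 h at 37C/5% CO2, then exposed to LOPAC compounds for 18 h at 37C. One-Glo luciferase luminescence read after 30 min at room temperature.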

[4] = qHTS assay to identify small molecule agonists of the estrogen related receptor (ERR) signaling pathway (AID 1224820); note: potency is the fitted concentration of half-maximal effect
Procedure, shortened: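 After 6 h plating (2,000 cells/well) and 18 h compound treatment at 37 C, ERR cells were lysed with One-Glo and luminescence read after 30 min at room temperature.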

[5] = test system: estrogen-related receptor alpha (ERRalpha) with PGC-1alpha coactivator, human; assay: qHTS assay to identify small molecule antagonists of the estrogen related receptor signaling pathway with the pleiotropic PPARgamma coactivator (PGC) (AID 1224821; calls by dose curve; note: nearly all actives have a fitted effect of over 50% in size; note: potency is the fitted concentration of half-maximal effect)
Procedure, shortened: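 Luminescence from One-Glo luciferase reagent (30 min, room temperature) measured after 18 h compound treatment at 37 °C. Cells carry the PGC/ERR reporter and were seeded 6 h prior to dosing.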

[6] = qHTS assay to identify small molecule agonists of the estrogen related receptor signaling pathway with the pleiotropic PPARgamma coactivator (PGC) (AID 1224823); note: potency is the fitted concentration of half-maximal effect
Procedure, shortened: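 Luminescence from One-Glo reagent (30 min, room temperature) was read after 18 h compound treatment at 37 C of PGC/ERR cells plated 6 h beforehand; compounds delivered in DMSO by pin tool.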

[7] = qHTS assay to identify small molecule antagonists of the estrogen related receptor (ERR) signaling pathway from Tox21 library - cell viability counter screen (AID 1224834); note: nearly all actives have a fitted effect of over 30% in size; note: potency is the fitted concentration of half-maximal effect
Procedure, shortened: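 Compounds in DMSO were pinned onto ERR cells that had been incubated for 6 h, and the plates were held at 37 C for 17.5 h. CellTiter-Fluor reagent was then added and fluorescence was measured after 30 min.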

[8] = qHTS assay to identify small molecule agonists of the constitutive androstane receptor (CAR) signaling pathway - cell viability counter screen (AID 1224836); note: nearly all actives have a fitted effect of over 45% in size; note: potency is the fitted concentration of half-maximal effect
Procedure, shortened: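 Counter screen multiplexed with the CAR reporter readout: HepG2 cells co-transfected with hCAR and the CYP2B6-2.2kb construct receive a 15-concentration compound series and 0.75 uM PK11195 (final), then CellTiter-Fluor fluorescence is read after 23 h.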

[9] = target: Nuclear receptor subfamily 1 group I member 3 (Homo sapiens) (UniProt Q14994); assay: qHTS assay to identify small molecule antagonists of the constitutive androstane receptor (CAR) signaling pathway (AID 1224838);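 note: HepG2 cells stably expressing hCAR with CYP2B6 luciferase reporter stimulated by CITCO; nearly all actives have a fitted effect of over 40% in size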; note: potency is the fitted concentration of half-maximal effect
Procedure, shortened: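 Luminescence from a CYP2B6-2.2kb promoter reporter in hCAR-expressing HepG2 cells reflects CAR signaling. Cells received compounds at 15 concentrations and 50 nM CITCO (final), then incubated 24 h at 37 C/5% CO2.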

[10] = target: Nuclear receptor subfamily 1 group I member 3 (Homo sapiens) (UniProt Q14994); assay: qHTS assay to identify small molecule agonists of the constitutive androstane receptor (CAR) signaling pathway (AID 1224839); note: series mostly up to about 92 µM; nearly all actives have a fitted effect of over 15% in size
Procedure, shortened: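 A 15-concentration quantitative screen uses HepG2 cells co-transfected stably with human CAR and CYP2B6-2.2kb reporter. Treatment lasts 24 h with 0.75 uM PK11195 final present; ONE-Glo luminescence is the signal.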

[11] = qHTS assay to identify small molecule antagonists of the estrogen related receptor signaling pathway with the pleiotropic PPARgamma coactivator (PGC) from Tox21 10K library - cell viability counter screen (AID 1224840; active = well fitted cell-killing curve with a large enough effect in the repeat runs, not every such curve was filed as active; note: nearly all actives have a fitted effect of over 40% in size; note: potency is the fitted concentration of half-maximal effect)
Procedure, shortened: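 Cell viability is measured by CellTiter-Fluor fluorescence in PGC/ERR cells that receive compounds after a 6-hour attachment period and are then incubated 17.5 hours at 37 C.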

[12] = target: Luciferin 4-monooxygenase (Photinus pyralis) (UniProt P08659); assay: qHTS assay to identify small molecule inhibitors of firefly luciferase (AID 1224835); note: series mostly up to about 120 µM; nearly all actives have a fitted effect of over 25% in size
Procedure, shortened: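 Quantitative HTS format; KM concentrations of both substrates. Purified P. pyralis FLuc activity quantified from luminescence images.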

[13] = qHTS assay to identify small molecule antagonists of the estrogen related receptor signaling pathway with the pleiotropic PPARgamma coactivator (PGC) from Tox21 10K library (AID 1224841; call rule not given here; note: series mostly up to about 92 µM; actives are mostly falling curves and most rising ones were filed inactive; nearly all actives have a fitted effect of over 50% in size)
Procedure, shortened: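 Cells stably carrying the PGC/ERR reporter, seeded at 2,000 per well, received pin-transferred compounds 6 h post-plating. Exposure lasted 18 h at 37 C. Signal: One-Glo luminescence.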

[14] = qHTS assay to identify small molecule agonists of the estrogen related receptor signaling pathway with the pleiotropic PPARgamma coactivator (PGC) from Tox21 10K library (AID 1224842); note: nearly all actives have a fitted effect of over 15% in size
Procedure, shortened: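 PGC/ERR reporter cells (NTP line) were seeded 2,000 per well, rested 6 h at 37 C/5% CO2, then pin-dosed with compounds in DMSO for 18 h at 37 C; luciferase read by One-Glo luminescence after 30 min at room temperature.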

[15] = target: Thyrotropin receptor (Homo sapiens) (UniProt P16473); assay: qHTS assay to identify small molecule agonists of the thyroid stimulating hormone receptor (TSHR) signaling pathway (AID 1224843; calls by dose curve; note: nearly all actives have a fitted effect of over 45% in size)
Procedure, shortened: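 Compounds are titrated over 15 concentrations, in triplicate, onto TSHR-HEK293 cells seeded at 800/well. Plates sit 30 min at room temperature before cAMP-d2 and anti-cAMP cryptate are added; signal is read after a further hour.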

[16] = qHTS assay to identify small molecule agonists of the hypoxia (HIF-1) signaling pathway - cell viability counter screen (AID 1224844; calls by dose curve; note: nearly all actives have a fitted effect of over 50% in size)
Procedure, shortened: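 Viability counter screen: HRE-bla ME-180 cells plated 5 hrs before compound addition, treated 17 hrs at 37C and 5% CO2, then CellTiter-Glo added after the FRET reporter read; luminescence after 30 min.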

[17] = qHTS assay to identify small molecule agonists of H2AX (AID 1224845; active = well fitted activation curve with a large enough effect in the signal ratio in the repeat runs, not every such curve was filed as active; the % refers to the signal ratio)
Procedure, shortened: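 Wild-type CHO-K1 cells plated overnight, then exposed 3 hr at 37C to compounds at 15 concentrations (0.76% DMSO). Lysed, then HTRF anti-pH2AX(S139)-cryptate/anti-H2AX-d2 detection after 24 hr at room temperature; emissions 665 and 620 nm.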

Measured: Potency

Sequence of Nuclear receptor subfamily 1 group I member 3 (Homo sapiens) (Q14994 whole entry, looked up): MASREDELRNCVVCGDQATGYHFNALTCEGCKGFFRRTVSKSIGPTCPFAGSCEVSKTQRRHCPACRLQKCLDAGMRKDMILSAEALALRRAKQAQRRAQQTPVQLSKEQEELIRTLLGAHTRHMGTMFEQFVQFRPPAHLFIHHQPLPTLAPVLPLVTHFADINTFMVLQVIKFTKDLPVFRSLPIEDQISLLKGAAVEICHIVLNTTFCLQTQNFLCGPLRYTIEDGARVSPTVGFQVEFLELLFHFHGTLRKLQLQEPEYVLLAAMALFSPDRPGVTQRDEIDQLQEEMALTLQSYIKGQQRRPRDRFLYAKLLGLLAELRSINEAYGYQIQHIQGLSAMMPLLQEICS
Sequence of Thyrotropin receptor (Homo sapiens) (P16473 whole entry, looked up): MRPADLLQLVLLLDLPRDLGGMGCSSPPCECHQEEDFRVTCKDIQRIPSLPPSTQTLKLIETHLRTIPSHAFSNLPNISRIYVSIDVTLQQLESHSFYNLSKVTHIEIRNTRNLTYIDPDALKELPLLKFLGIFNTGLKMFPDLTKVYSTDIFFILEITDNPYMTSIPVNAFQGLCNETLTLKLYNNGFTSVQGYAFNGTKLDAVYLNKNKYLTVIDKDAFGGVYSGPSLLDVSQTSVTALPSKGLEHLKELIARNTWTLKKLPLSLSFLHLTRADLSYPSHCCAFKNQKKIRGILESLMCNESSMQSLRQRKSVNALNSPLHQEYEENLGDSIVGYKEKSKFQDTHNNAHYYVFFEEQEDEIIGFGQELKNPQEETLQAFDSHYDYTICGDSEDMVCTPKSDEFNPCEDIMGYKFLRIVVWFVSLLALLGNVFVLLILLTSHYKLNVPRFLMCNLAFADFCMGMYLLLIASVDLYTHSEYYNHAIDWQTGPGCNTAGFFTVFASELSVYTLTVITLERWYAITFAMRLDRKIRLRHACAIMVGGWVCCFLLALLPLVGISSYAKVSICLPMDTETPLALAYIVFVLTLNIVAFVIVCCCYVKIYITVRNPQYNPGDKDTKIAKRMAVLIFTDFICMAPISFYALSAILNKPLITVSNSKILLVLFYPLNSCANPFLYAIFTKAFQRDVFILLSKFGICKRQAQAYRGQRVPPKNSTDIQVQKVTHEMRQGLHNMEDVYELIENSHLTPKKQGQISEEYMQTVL
Sequence of Luciferin 4-monooxygenase (Photinus pyralis) (P08659 whole entry, looked up): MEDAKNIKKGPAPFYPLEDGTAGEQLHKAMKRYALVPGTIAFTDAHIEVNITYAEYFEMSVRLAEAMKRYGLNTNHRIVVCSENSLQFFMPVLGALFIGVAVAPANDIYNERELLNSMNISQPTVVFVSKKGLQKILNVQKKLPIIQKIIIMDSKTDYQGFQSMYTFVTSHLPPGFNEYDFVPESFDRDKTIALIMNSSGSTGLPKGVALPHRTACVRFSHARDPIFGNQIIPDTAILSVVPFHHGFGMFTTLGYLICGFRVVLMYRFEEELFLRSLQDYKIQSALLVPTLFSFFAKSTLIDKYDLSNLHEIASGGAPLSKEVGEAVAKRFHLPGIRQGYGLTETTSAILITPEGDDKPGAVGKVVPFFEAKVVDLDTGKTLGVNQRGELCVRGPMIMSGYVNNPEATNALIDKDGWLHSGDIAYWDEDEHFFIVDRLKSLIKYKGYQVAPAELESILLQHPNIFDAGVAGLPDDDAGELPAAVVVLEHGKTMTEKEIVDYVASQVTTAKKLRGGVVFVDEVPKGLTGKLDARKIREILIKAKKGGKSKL

COc1cc([C@@H]2c3cc4c(cc3[C@H](O)C3COC(=O)[C@@H]32)OCO4)cc(OC)c1OC (some centres not stated)
inactive: [1] | [2]

CCCCCCCCCCCCCCC[C@H](O)[C@H](N)CO
inactive: [1] | [2]

NC(N)=NC(=O)c1nc(Cl)c(N2CCCCCC2)nc1N
inactive: [4] | [5]
active: [3] 11.9 µM

Cc1cccc(/C=C/c2ccccc2)n1
active: [4] 13.3 µM
inactive: [3] | [5] | [2]

O=Nc1c(-c2c(O)[nH]c3ccccc23)[nH]c2ccccc12
active: [4] 2.87 µM | [2] 13.9 µM
inactive: [3] | [5]

CC(N)(Cc1ccc(O)c(O)c1)C(=O)O (configuration not stated)
inactive: [1] | [2]

C=C[C@H]1CN2CC[C@@H]1C[C@@H]2[C@@H](O)c1ccnc2ccc(OC)cc12
inactive: [1] | [2]

Nc1ncnc2c1ncn2[C@@H]1O[C@H](CO)C(O)[C@H]1O (some centres not stated)
inactive: [1] | [2]

COc1cccc(-c2cc(=O)c3ccccc3o2)c1N
active: [4] 1.96 µM | [6] 1.88 µM
inactive: [3] | [5] | [2]

N#C/C(=C\c1ccc(O)c(O)c1)C(=O)NCCc1ccccc1
inactive: [3] | [4] | [5] | [2]

CC[C@H]1OC(=O)[C@H](C)C(O[C@H]2C[C@@](C)(OC)[C@@H](O)[C@H](C)O2)[C@H](C)[C@@H](OC2O[C@H](C)C[C@H](N(C)C)[C@H]2O)[C@](C)(O)C[C@@H](C)CN(C)[C@H](C)[C@@H](O)[C@]1(C)O (some centres not stated)
inactive: [1] | [2]

CCN(CC)CCn1c(=O)c(Cc2ccc(OC)cc2)nc2ccccc21
inactive: [3] | [4] | [5] | [2]

COc1ccccc1N1CCN(CCCNc2c(C)c(=O)n(C)c(=O)n2C)CC1
inactive: [3] | [4] | [5] | [2] | [6]

CC(C)(C)NCC(O)COc1nsnc1N1CCOCC1 (configuration not stated)
inactive: [1] | [2]

CCCCC[C@H](CC(=O)NO)C(=O)N[C@H](C(=O)N1CCC[C@H]1CO)C(C)C
active: [3] 5.11 µM | [5] 10.2 µM
inactive: [4] | [2]

CC(=O)[C@]1(O)Cc2c(O)c3c(c(O)c2[C@@H](O[C@H]2C[C@H](N)[C@H](O)[C@H](C)O2)C1)C(=O)c1ccccc1C3=O
active: [7] 1.06 µM | [8] 2.66 µM | [9] 0.237 µM | [11] 11.9 µM
inactive: [1] | [10]

NCC(O)c1ccc(O)c(O)c1 (configuration not stated)
inactive: [1] | [2]

CN1C2CCC1CC(OC(=O)C(CO)c1ccccc1)C2 (configuration not stated)
inactive: [1] | [2]

NCC1OC(OC2C(O)[C@@H](OC3C(O)C(N)CC(N)C3OC3OC(CO)C(O)C(O)C3N)O[C@@H]2CO)C(N)C(O)C1O (some centres not stated)
inactive: [3] | [4] | [5] | [2] | [6]

O=C1NC(O)=NC1(c1ccccc1)c1ccccc1
inactive: [1] | [2]

C=C/C(C)=C/[C@@]1(C)SC(=O)C(C)=C1O
inactive: [3] | [4] | [5] | [2] | [6]

CC[C@@H]1Cc2cc(O)ccc2C2=C1c1ccc(O)cc1C[C@H]2CC
inactive: [4] | [6]
active: [3] 14.4 µM | [5] 15 µM

O=[N+]([O-])c1cccc2c(Br)[nH]nc12
inactive: [3] | [4] | [5] | [2] | [6]

CCN(CC)CCOc1ccc(Nc2ncc3cc(-c4c(Cl)cccc4Cl)c(=O)n(C)c3n2)cc1
inactive: [4] | [5]
active: [3] 9.08 µM | [2] 1.74 µM | [6] 0.0908 µM

CNCCC(Oc1ccccc1C)c1ccccc1 (configuration not stated)
inactive: [3] | [4] | [5] | [2] | [6]

Nc1ncnc2c1c(-c1ccc(Oc3ccccc3)cc1)cn2C1CCCC1
active: [3] 11.9 µM
inactive: [4] | [5] | [6]

O=C(O)c1cc([N+](=O)[O-])ccc1NCCCc1ccccc1
inactive: [3] | [4] | [5] | [6]

Cn1ccnc1
inactive: [3] | [4] | [5] | [2] | [6] | [7] | [12] | [8] | [9] | [10] | [11] | [13] | [14] | [15] | [16] | [17]

OCC1O[C@H](O)C(Cl)C(O)C1O (some centres not stated)
inactive: [3] | [4] | [5] | [2] | [6]

CCCCCCCC/C=C\CCCCCCCC(=O)NCCO
inactive: [3] | [4] | [5] | [2] | [6]
